From the antibiotic and cytotoxicity screens of Wong et al. (2023)
Hit rate of the full screen: of about 39,000 compounds, about 1,500 (3.8%) were called active. This excerpt belongs to a sample that is enriched for actives.

Each compound was assayed on HSkMC (human skeletal muscle cells) (assay: cytotoxicity call (relative viability < 0.9)). Conditions: 10 µM.

For `C[C@H](CO)N1C[C@H](C)[C@@H](CN(C)Cc2ccc(C(F)(F)F)cc2)OCCCC[C@H](C)Oc2ccc(NC(=O)Nc3ccc(C(F)(F)F)cc3)cc2C1=O`, which cytotoxicity call is on record?
Its cytotoxicity call is “inactive”.

Which cytotoxicity call does the source give for `CCN(CC)CCNC(=O)c1c(C)[nH]c(/C=C2/C(=O)Nc3ccc(-c4csc(-c5ccccc5)n4)cc32)c1C` here?
Its cytotoxicity call is “active”.

How did the cytotoxicity call turn out when `C[C@@H]1CN([C@@H](C)CO)C(=O)c2cc(NC(=O)Nc3ccc4c(c3)OCO4)ccc2O[C@H]1CN(C)Cc1ccc(Cl)c(Cl)c1` was run?
Its cytotoxicity call is “inactive”.

With `COc1cc(C(=O)NC2CCN(C)CC2)ccc1Nc1ncc2c(n1)N(C1CCC(O)CC1)CCC(=O)N2C` (centres undefined) as the compound, how does the cytotoxicity call read?
Its cytotoxicity call is “inactive”.

With `C[C@@H]1CN([C@@H](C)CO)C(=O)c2cc(NS(=O)(=O)c3cn(C)cn3)ccc2O[C@@H]1CN(C)C(=O)Nc1ccc(F)cc1` as the compound, how does the cytotoxicity call read?
Its cytotoxicity call is “inactive”.

How did the cytotoxicity call turn out when `C[C@H]1CN([C@@H](C)CO)C(=O)c2cc(NS(=O)(=O)c3ccc(Cl)cc3)ccc2O[C@H]1CN(C)Cc1ccc(Cl)c(Cl)c1` was run?
Its cytotoxicity call is “active”.

`C[C@@H]1CCCCO[C@@H](CN(C)CC2CCCCC2)[C@H](C)CN([C@@H](C)CO)C(=O)c2cc(NC(=O)Nc3cccc4ccccc34)ccc2O1` was tested. Which cytotoxicity call did it give?
The cytotoxicity call was “inactive”.

How did the cytotoxicity call turn out when `C[C@@H]1CN([C@H](C)CO)C(=O)c2cc(NC(=O)Nc3ccc(C(F)(F)F)cc3)ccc2O[C@@H](C)CCCCO[C@@H]1CN(C)CC1CCCCC1` was run?
Its cytotoxicity call is “active”.

Which cytotoxicity call does the source give for `CC(C)/C(=N/O)c1ccccc1` here?
Its cytotoxicity call is “inactive”.

`COc1ccc(CCNC(=O)[C@@]2(Sc3ccc(C)cc3)CC(=O)N(C(C)C)[C@@H]2c2ccc(CO)cc2)cc1` was tested. Which cytotoxicity call did it give?
The cytotoxicity call was “inactive”.

With `COc1ccc(NC(=O)Nc2ccc3c(c2)CC(=O)N([C@@H](C)CO)C[C@@H](C)[C@H](CN(C)Cc2ccc(Cl)c(Cl)c2)O3)cc1` as the compound, how does the cytotoxicity call read?
The cytotoxicity call was “inactive”.

`Cc1nnn2c1COC[C@H](CNCC(C)C)C2` was tested. Which cytotoxicity call did it give?
Its cytotoxicity call is “inactive”.

For `Cc1ccc(S(=O)(=O)N(C)C[C@H]2Oc3ccc(NS(=O)(=O)c4ccc(F)cc4)cc3C(=O)N([C@H](C)CO)C[C@H]2C)cc1`, which cytotoxicity call is on record?
Its cytotoxicity call is “inactive”.

With `O=C(C[C@H]1C[C@@H]2c3cc(NC(=O)c4ccc5c(c4)OCO5)ccc3O[C@@H]2[C@H](CO)O1)NCc1ccc(Oc2ccccc2)cc1` as the compound, how does the cytotoxicity call read?
The cytotoxicity call was “inactive”.

`CN1C(=O)c2cc(NC(=O)C3CCCC3)ccc2OC[C@H]2O[C@@H](CC(=O)NCCc3ccncc3)CC[C@@H]21` was tested. Which cytotoxicity call did it give?
The cytotoxicity call was “inactive”.

For `COc1ccccc1CN1C[C@@H](C)[C@H](OC)CN(C)C(=O)c2cc(NC(=O)Nc3ccccc3OC)ccc2OC[C@H]1C`, which cytotoxicity call is on record?
The cytotoxicity call was “inactive”.

Which cytotoxicity call does the source give for `COc1ccc(cc1)CN1CC[C@]2(CC1)CN([C@H](CO)c1[nH]c3cc(ccc3c12)OC)C(=O)Nc1ccc(cc1)F` here?
The cytotoxicity call was “inactive”.

`C[C@@H]1CN([C@H](C)CO)C(=O)c2cccc(NC(=O)NC3CCCCC3)c2O[C@H]1CN(C)Cc1ccc(C(F)(F)F)cc1` was tested. Which cytotoxicity call did it give?
The cytotoxicity call was “inactive”.

With `C[C@@H]1CCCCO[C@@H](CN(C)Cc2ccc(C(=O)O)cc2)[C@@H](C)CN([C@H](C)CO)C(=O)c2cc(NC(=O)CCC(F)(F)F)ccc2O1` as the compound, how does the cytotoxicity call read?
Its cytotoxicity call is “inactive”.

How did the cytotoxicity call turn out when `C[C@@H]1CN([C@H](C)CO)S(=O)(=O)c2ccc(C#CC3CC3)cc2O[C@@H]1CN(C)Cc1ccc(F)cc1` was run?
Its cytotoxicity call is “inactive”.

`C[C@H]1CN([C@@H](C)CO)C(=O)Cc2cc(NC(=O)Nc3ccc(C(F)(F)F)cc3)ccc2O[C@@H]1CN(C)S(=O)(=O)c1ccc(Cl)cc1` was tested. Which cytotoxicity call did it give?
Its cytotoxicity call is “inactive”.

With `C[C@@H]1CN([C@H](C)CO)C(=O)Cc2cc(NS(=O)(=O)c3ccc(F)cc3)ccc2O[C@H]1CN(C)Cc1ccc(Oc2ccccc2)cc1` as the compound, how does the cytotoxicity call read?
Its cytotoxicity call is “active”.

Which cytotoxicity call does the source give for `C[C@@H]1CN([C@H](C)CO)C(=O)Cc2cc(NC(=O)Cc3cn(C)c4ccccc34)ccc2O[C@H]1CN(C)Cc1ccc(-c2ccccc2)cc1` here?
Its cytotoxicity call is “active”.

Which cytotoxicity call does the source give for `C[C@@H]1CN([C@@H](C)CO)C(=O)c2cc(NS(=O)(=O)c3ccc(Cl)cc3)ccc2O[C@@H](C)CCCCO[C@H]1CN(C)C(=O)Cc1ccccc1` here?
Its cytotoxicity call is “inactive”.

With `CC[C@@H]1/C=C(\C)C[C@H](C)C[C@H](OC)[C@H]2O[C@@](O)(C(=O)C(=O)N3CCCC[C@H]3C(=O)O[C@H](/C(C)=C/[C@@H]3CC[C@H](Cl)[C@H](OC)C3)[C@H](C)[C@@H](O)CC1=O)[C@H](C)C[C@@H]2OC` as the compound, how does the cytotoxicity call read?
The cytotoxicity call was “inactive”.

How did the cytotoxicity call turn out when `CNC[C@H]1Oc2ccc(NS(=O)(=O)c3cn(C)cn3)cc2CC(=O)N([C@@H](C)CO)C[C@@H]1C` was run?
Its cytotoxicity call is “inactive”.

Which cytotoxicity call does the source give for `COc1ccc2c3c([nH]c2c1)[C@H](CO)N(C[C@]13CCN(CC1)S(=O)(=O)c1cn(cn1)C)C(=O)Nc1ccc(cc1)F` here?
Its cytotoxicity call is “inactive”.

How did the cytotoxicity call turn out when `O=C(CCCCCCC(=O)Nc1ccc([C@H]2C[C@H](c3ccccc3)O[C@H](c3cccc(Oc4ccccc4)c3)O2)cc1)NO` was run?
Its cytotoxicity call is “inactive”.

For `CC1(C)OC(=O)C2(C(=O)O1)[C@@H](c1ccc(-c3ccc(-c4ccc(O)cc4)cc3)cc1)CC(=O)C[C@H]2c1ccccc1`, which cytotoxicity call is on record?
The cytotoxicity call was “inactive”.

How did the cytotoxicity call turn out when `COc1cc(OC)c(S(=O)(=O)N(C)Cc2ccccc2)cc1S(=O)(=O)N(C)Cc1ccccc1` was run?
The cytotoxicity call was “inactive”.

`C[C@@H]1CCCCO[C@H](CN(C)C(=O)c2ccccc2)[C@@H](C)CN([C@@H](C)CO)C(=O)c2cc(NC(=O)c3ccccc3)ccc2O1` was tested. Which cytotoxicity call did it give?
Its cytotoxicity call is “inactive”.

For `C[C@@H]1CN([C@@H](C)CO)C(=O)c2cc(NC(=O)Cc3cn(C)c4ccccc34)ccc2O[C@@H]1CN(C)C(=O)Nc1cccc2ccccc12`, which cytotoxicity call is on record?
Its cytotoxicity call is “active”.

Which cytotoxicity call does the source give for `CCC(=O)Nc1ccc2c(c1)C(=O)N(C)C[C@H](OC)[C@@H](C)CN(C(=O)CN1CCOCC1)[C@H](C)CO2` here?
The cytotoxicity call was “inactive”.

How did the cytotoxicity call turn out when `Cc1noc(C)c1NC(=O)Nc1cccc2c1O[C@H](CN(C)Cc1ccc(Cl)c(Cl)c1)[C@H](C)CN([C@@H](C)CO)C2=O` was run?
Its cytotoxicity call is “inactive”.

`C[C@@H]1CCCCO[C@@H](CN(C)C(=O)Nc2ccccc2)[C@H](C)CN([C@H](C)CO)C(=O)c2cc(NC(=O)Cc3ccccc3)ccc2O1` was tested. Which cytotoxicity call did it give?
The cytotoxicity call was “inactive”.

How did the cytotoxicity call turn out when `C[C@@H]1CN([C@@H](C)CO)C(=O)c2cc(NC(=O)Nc3cccc4ccccc34)ccc2O[C@@H](C)CCCCO[C@@H]1CN(C)Cc1ccccc1` was run?
The cytotoxicity call was “active”.

With `O=C(Cc1ccncc1)Nc1ccc2c(c1)[C@@H]1C[C@H](CC(=O)N3CCc4ccccc4C3)O[C@@H](CO)[C@@H]1O2` as the compound, how does the cytotoxicity call read?
Its cytotoxicity call is “inactive”.

How did the cytotoxicity call turn out when `Cc1ccc(S(=O)(=O)Nc2ccc3c(c2)C(=O)N([C@H](C)CO)C[C@@H](C)[C@@H](CN(C)Cc2ccc(C(F)(F)F)cc2)OCCCC[C@H](C)O3)cc1` was run?
The cytotoxicity call was “inactive”.

Which cytotoxicity call does the source give for `COc1ccc(NC(=O)N(C)C[C@@H]2OCCCC[C@H](C)Oc3ccc(NC(=O)Nc4ccc(C(F)(F)F)cc4)cc3C(=O)N([C@H](C)CO)C[C@@H]2C)cc1` here?
Its cytotoxicity call is “inactive”.

With `CO[C@H]1/C=C\O[C@@]2(C)Oc3c(C)c(O)c4c(O)c(c(/C=N/N=C/N5CCCCC5)c(O)c4c3C2=O)NC(=O)/C(C)=C\C=C/[C@H](C)[C@H](O)[C@@H](C)[C@@H](O)[C@@H](C)[C@H](OC(C)=O)[C@@H]1C` as the compound, how does the cytotoxicity call read?
The cytotoxicity call was “active”.

How did the cytotoxicity call turn out when `CC(C)NC(=O)N1Cc2cc(C(=O)NC3Cc4ccccc4C3)nc(-c3cccc(-c4cccnc4)c3)c2[C@@H]1CCO` was run?
The cytotoxicity call was “active”.

For `Cc1noc(C)c1S(=O)(=O)Nc1ccc2c(c1)C(=O)N([C@H](C)CO)C[C@H](C)[C@@H](CN(C)C(=O)Nc1ccc(F)cc1)OCCCC[C@H](C)O2`, which cytotoxicity call is on record?
The cytotoxicity call was “inactive”.

For `C[C@@H]1CN([C@@H](C)CO)C(=O)c2cccc(NC(=O)CCCCCC(=O)Nc3ccccc3N)c2O[C@@H]1CN(C)Cc1ccccc1`, which cytotoxicity call is on record?
The cytotoxicity call was “inactive”.

For `C[C@H]1CN([C@@H](C)CO)C(=O)Cc2cc(NS(=O)(=O)c3cccs3)ccc2O[C@@H]1CN(C)S(=O)(=O)c1cccs1`, which cytotoxicity call is on record?
The cytotoxicity call was “inactive”.
